Inconclusive results are not listed. Calls of active or inactive are those of the source. Calls follow the shape of the dose curve; as a rule, active = well fitted inhibition curve with a large enough effect; inconclusive = small, poorly fitted or top-dose-only effect; inactive = flat fitted curve, though single readings scatter.
Target: Tyrosyl-DNA phosphodiesterase 1 (Homo sapiens) (UniProt Q9NUW8)
Assay: Confirmation Assay for Inhibitors of Tyrosyl-DNA Phosphodiesterase (TDP1) (AID 489007); also: nearly all actives have a fitted effect of over 40% in size
Conditions: recombinant human TDP1 enzymatic activity, dose-response
In short: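 Confirmation of primary-screen follow-ups in a qHTS format. Substrate cleavage by Tdp1 (1 nM) of a 3'-phosphotyrosine-FITC, 5'-biotin oligo (15 nM) was monitored as decreased AlphaScreen signal after a 5 min room-temperature reaction.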
Potency is read from the fitted curve at half-maximal effect.

Tyrosyl-DNA phosphodiesterase 1 (Homo sapiens), sequence (Q9NUW8 whole entry, looked up): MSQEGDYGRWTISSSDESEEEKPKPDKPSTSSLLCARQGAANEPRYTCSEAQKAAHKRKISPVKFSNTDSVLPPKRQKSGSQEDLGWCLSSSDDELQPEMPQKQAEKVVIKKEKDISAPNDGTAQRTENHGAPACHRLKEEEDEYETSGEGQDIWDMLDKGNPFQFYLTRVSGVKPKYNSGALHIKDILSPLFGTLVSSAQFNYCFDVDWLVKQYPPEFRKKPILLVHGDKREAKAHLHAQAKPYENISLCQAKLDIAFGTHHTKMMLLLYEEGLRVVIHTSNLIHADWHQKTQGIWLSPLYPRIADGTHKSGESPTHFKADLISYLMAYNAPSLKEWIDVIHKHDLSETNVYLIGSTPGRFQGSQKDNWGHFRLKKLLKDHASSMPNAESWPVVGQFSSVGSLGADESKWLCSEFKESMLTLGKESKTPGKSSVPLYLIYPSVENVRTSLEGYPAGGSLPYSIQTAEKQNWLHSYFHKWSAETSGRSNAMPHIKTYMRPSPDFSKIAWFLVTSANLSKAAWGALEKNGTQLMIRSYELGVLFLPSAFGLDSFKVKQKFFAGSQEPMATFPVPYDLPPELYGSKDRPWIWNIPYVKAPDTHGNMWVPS

Potency, active:
Cc1cccc(N2CCN(S(=O)(=O)c3ccc4[nH]c(=O)c(=O)[nH]c4c3)CC2C)c1 (stereo not given) 39.8 µM
COc1ccc(S(=O)(=O)N2Cc3ccccc3CC2C(=O)O)cc1 (stereo not given) 12.6 µM
Cc1ccc(CSc2nnc(SCC(=O)N/N=C/c3c[nH]c4ccccc34)s2)cc1 5.62 µM
N#C/C(=C\c1ccc(OCc2ccc(F)cc2)cc1)C(=O)Nc1cccc(C(=O)O)c1 14.1 µM
Cc1ccc(S(=O)(=O)N2CCCN(c3nc4cc(C)ccc4cc3C#N)CC2)cc1 39.8 µM
N#CC(C#N)=Cc1cccn1-c1ccc(C(=O)O)cc1 3.98 µM
O=C(O)C1CC=CCC1C(=O)Nc1ccccc1 (stereo not given) 14.1 µM
Fc1ccc(C2CC(c3cccs3)=NN2c2ccccc2)cc1 (stereo not given) 15.8 µM
Cc1ccc(NC(=O)c2noc3c2CCC3)cc1C 12.6 µM
CC(=O)c1ccc(NC(=O)c2ccc3nc(-c4ccco4)c(-c4ccco4)nc3c2)cc1 7.08 µM
Cc1nc2ccc(C(=O)O)cc2c2c1CC(C)S2 (stereo not given) 31.6 µM
CCCn1c(SCC(=O)NC(=O)NCc2ccco2)n[nH]c1=O 25.1 µM
CCN(CC)C(=O)CC(c1ccc(OC)cc1)c1c(OC)cc(OC)c2c(-c3ccccc3)cc(=O)oc12 (stereo not given) 2.24 µM
O=C1NN(c2ccccc2)C(=O)/C1=C/c1ccc(-c2ccc(Cl)c(C(=O)O)c2)o1 7.08 µM
Nc1cc([N+](=O)[O-])ccc1N1C(=O)CCCC1=O 15.8 µM
